Caspase-7 inhib = qHTS Assay for Allosteric/Competitive Inhibitors of Caspase-7; P55210; recombinant caspase-7, Ac-DEVD-AFC fluorescence rate; Potency, µM (highest dose often 57.5 µM), inactives show at the highest dose activity change, negative = inhibition, hits mostly inhibitors; 0.02% of 75,000 active; active means well fitted inhibition curve with a large enough effect in the main read-out, with a control signal flat, not every such curve was filed as active; inconclusive means small, poorly fitted or top-dose-only effect, or a change in a side signal; further: % of control where 0% means no effect
Bst PK mod = Pyruvate Kinase | purified pyruvate kinase, luminescence ATP production; ribose 5-phosphate activator present at AC10 | Potency, µM | 1.2% of 51,000 active | AID 361, 2006; in the data active means potency below about 11 µM; inconclusive means mostly about 12 µM to 25 µM;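 the screen sought inhibitors and activators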;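 further: scaled between full activation by ribose 5 phosphate and full inhibition by luteolin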
GBA mod = Glucocerebrosidase | Lysosomal acid glucosylceramidase (Homo sapiens), P04062 | purified enzyme, resorufin glucoside fluorescence (screen aimed at inhibitors), 20 min | Potency, µM | 1.1% of 48,000 active; in the data active means potency below about 15 µM; inconclusive means mostly about 16 µM to 33 µM;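 further: the screen sought inhibitors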
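Normal human glucocerebrosidase (0.2 nM final) was assayed with resorufin β-D-glucopyranoside (30 uM final) in 50mM citric acid/KH2PO4, 10mM sodium taurocholate, 0.01% tween-20, pH 5.9. Compounds were titrated; fluorescence (Ex 548, Em 600) read after 20 min at RT.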
TSHR ag = qHTS Assay for Agonists of the Thyroid Stimulating Hormone Receptor; AID 926, 2007; Thyrotropin receptor (Homo sapiens), P16473; Potency, µM (top dose mostly 57.1 µM), inactives show at the top dose activation, usual class: activators; HEK293-CNG-TSHR cells (CNG channel as cAMP sensor), membrane potential dye, cAMP; 0.48% of 73,000 active; active means well fitted activation curve with a large enough effect in the main read-out, with a control signal flat, not every such curve was filed as active; inconclusive means small, poorly fitted or top-dose-only effect, or a change in a side signal; inactive means no such curve, though single readings can be large or run the other way; % of control where 0% means no effect;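 further: the control signal comes from parental cells without the receptor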
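HEK 293 cells stably expressing TSHR and a modified CNG channel, with CNG-only parental cells as counterscreen, were preloaded 60 min at room temperature with membrane potential dye containing 100 uM RO 20-1724. Compound exposure was 30 min, and depolarization was read as fluorescence at 590 nm.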
Casp1 inh = qHTS Assay for Allosteric/Competitive Inhibitors of Caspase-1. P29466. Caspase-1 enzyme, Ac-WEHD-AFC fluorogenic rate. AID 900, 2007. 0.03% of 75,000 active. Potency, µM (doses to about 57.5 µM), without a hit: at the top dose activity change, negative = inhibition, actives largely listed as inhibitors;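 further: plate controls were vehicle for no effect and no substrate for full effect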
HEK293 cAMP ctrl = qHTS Assay for Agonists of the Thyroid Stimulating Hormone Receptor: Activators of Intracellular cAMP Concentrations in Parental HEK 293; AID 938, 2007; 2.5% of 73,000 active; Potency, µM (top dose mostly 57.1 µM), without a hit: at the top dose activation, actives largely listed as activators; parental HEK293 CNG cAMP sensor, membrane potential fluorescence; further: % of control where 0% means no effect; nearly all actives have a fitted effect of over 55% in size
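Counterscreen for endogenous-receptor signalling: CNG-channel HEK 293 cells report cAMP rise by membrane depolarization. After 60 min dye equilibration with 100 uM RO 20-1724, compounds incubated 30 min before bottom-read fluorescence at 590 nm.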
The depositor's hits bear a star; i = inactive; ? = inconclusive; . = no result shown; ! = not active in a repeat; [ ] = another dose, or the depositor's remark. A selection: hits, their analogues and other compounds. The true share with any hit is near 4%. Unless noted, the call rests on the fitted dose curve; in most records, active means well fitted curve in the direction sought with a large enough effect; inconclusive means small, poorly fitted or top-dose-only effect, or another doubt; inactive means no such curve, though single readings can be large; an effect the other way counts as inactive or inconclusive. Potency means the concentration at half of the fitted maximal effect.

SMILES | Caspase-7 inhib | Bst PK mod | GBA mod | TSHR ag | Casp1 inh | HEK293 cAMP ctrl
Cc1cccc(Nc2nc(N)nc(CN3CCC(C)CC3)n2)c1C | -9% | >57 | 12* | 25% | -6% | 20%
CC(C)C(c1nnnn1C1CCCC1)N(C)C1CCCCC1 (stereo unspecified) | 1% | >57 | >77 | ? | 0% | 20µM*
COC(=O)[C@@]1(Cc2ccc(OC)cc2)[C@H]2c3cc(C(=O)N4CCCC4)n(CCc4ccc(OC)c(Br)c4)c3C[C@H]2CN1C(=O)c1ccccc1 | -4% | . | . | ? | -4% | 5µM*
Cc1nc2cccc([N+](=O)[O-])c2n1CCCN(C)C | 1%[11.5 µM] | . | . | 3%[11.4 µM] | -4%[11.5 µM] | -2%[11.4 µM]
CCS(=O)(=O)NCCc1cc2c(OC)ccc(OC)c2[nH]c1=O | -1% | 11* | >77 | -5% | -2% | 9%
Cc1cc(NC(=O)COC(=O)c2cccc(S(=O)(=O)N3CCOCC3)c2)no1 | 1% | >57 | >77 | -3% | -1% | 2%
O=C(O)[C@@H]1[C@@H]2C[C@@H]3[C@@H](OC(=O)[C@@H]31)[C@H]2Br | -1%[11.5 µM] | . | . | -3%[11.4 µM] | 1%[11.5 µM] | 7%[11.4 µM]
Cc1noc(C)c1CSc1nc2[nH]ncc2c(=O)n1-c1ccccc1 | 2% | >57 | >77 | . | 0% | 14%
O=C(CSc1nc2ccccc2nc1SCC(=O)N1CCOCC1)N1CCOCC1 | -1% | . | . | 11% | -2% | 9%
C=C(CO)[C@H]1Cc2c(ccc3c(=O)c4c(oc23)COc2cc(OC)c(OC)cc2-4)O1 | . | . | . | -9% | . | -4%
Cc1ccc2c(c1)cc(CN(Cc1ccco1)S(=O)(=O)c1ccccc1)c1nnnn12 | -5% | >57 | >77 | 27% | -2% | 25%
CC(C)(C)[C@@]1(O)CCN2C[C@@H]3c4ccccc4CCc4cccc(c43)[C@@H]2C1 | 1% | . | . | ? | 5% | 27%
CC(=O)Nc1cccc(-c2nc3ccc(NC(C)=O)cc3[nH]2)c1 | 2% | i | >77 | -5% | -1% | 3%
CCc1ccc2[nH]c(=O)c(CN(CCCN3CCOCC3)C(=O)Nc3ccc(Cl)cc3)cc2c1 | 0% | 6.6* | i | ? | -1% | ?
Cc1noc(C)c1CSc1ccccc1C(=O)N1CCN(c2ccccc2)CC1 | -1% | >57 | >77 | 3.2µM* | -4% | 21%
CCc1ccc(-c2cn3nc(C)c(C)nc3n2)cc1 | . | 1.5* | . | . | . | .
COc1ccc(OC)c(NC(=O)c2[nH]c(C)c(C(C)=O)c2C)c1 | -1% | >57 | >77 | 5% | 3% | 2%
O=Nc1c2nc3ccccc3n(O)c-2c2ccccc12 | -11% | 7.3* | >77 | -16% | -13% | -10%
O=C(Nc1cccnc1)c1ccccc1Oc1ccccc1 | 1% | >57 | >77 | 23% | 1% | 12%
CN(C)c1ccc(NC(=O)CN2CCN(S(=O)(=O)c3cc(Cl)ccc3Cl)CC2)cc1 | -5% | 9.4* | ? | -21% | -1% | 4%[2.29 µM]
Cc1ccccc1N=C(N)Nc1ccccc1C | 0% | . | . | ? | 1% | 16µM*
COc1ccc(C(=O)N2CCC3(CCCN(c4ccncc4)C3)CC2)cc1 | -2% | . | . | ? | -3% | 13µM*
CCOC(=O)c1c(C)oc2cc(Br)c(O)c(Br)c12 | -1% | . | . | 25µM* | 0% | 11%
CCn1c(SCC(=O)N2CCN(c3ccccc3)CC2)nc2c(c1=O)SC(C)C2 (stereo unspecified) | -2% | . | . | ? | 1% | 25µM*
COC(=O)c1ccccc1NC(=O)COc1ccccc1 | -2% | . | . | ? | -6% | 32µM*
SMILES | Caspase-7 inhib | Bst PK mod | GBA mod | TSHR ag | Casp1 inh | HEK293 cAMP ctrl
CCOc1ccccc1NC(=O)N1CCCC1C(=O)Nc1ccc(-n2cnnn2)c(C)c1 (stereo unspecified) | -1% | >57 | . | 20µM* | 2% | -2%
COc1ccc(-c2nc3cnc(N4CCN(C)CC4)nc3n(CCc3ccccc3)c2=O)cc1 | ? | . | . | 7% | . | -4%
CC(C)(C)n1nnnc1C(c1cccs1)N(Cc1ccccc1)Cc1ccco1 (stereo unspecified) | -1% | >57 | i | ? | 0% | 16µM*
COc1ccc(N(CC(=O)Nc2ccc(C)c(C)c2)S(=O)(=O)c2c(C)n[nH]c2C)cc1 | -1% | >57 | 15* | 19% | 0% | -1%
COc1ccccc1N1CCN(C(=O)CSc2nc(-c3ccccc3)cc(=O)[nH]2)CC1 | -4% | >57 | >77 | 19% | -1% | 16%
O=C(O)CNC(=O)c1ccccc1O | 1%[11.5 µM] | . | . | 5%[11.4 µM] | 1%[11.5 µM] | 11%[11.4 µM]
Cc1cccc(C(C)C)c1-n1nnnc1-c1ccccc1 | -4% | . | . | ? | -4% | 20µM*
CCSc1nnc(NC(=O)c2ccc(Br)s2)s1 | 2% | >57 | 1* | -2% | 0% | 6%
C=C(CC(=O)O)C(=O)O (tested in a mixture with another compound) | -4%[11.5 µM] | . | . | -6%[11.4 µM] | 1%[11.5 µM] | -5%[11.4 µM]
COc1ccccc1-c1noc(-c2ccccc2C(=O)Nc2ccccc2)n1 | -2% | >57 | >77 | ? | -1% | 25µM*
Clc1ccc2nc(-c3ccccc3)[nH]c2c1 | 2% | . | . | . | 1% | .
CCCC/C=C/C(NC(=O)CCc1ccccc1)c1ccccc1 (stereo unspecified) | -3% | . | . | ? | 1% | 10µM*
CCc1nc(C)cn1S(=O)(=O)c1cc(C)c(OC)cc1C | 1% | . | . | ? | -3% | ?
CC(C)Sc1nc2c(cnn2-c2ccccc2)c(=O)[nH]1 | 1% | . | . | 6% | -2% | 13%
CCOC(=O)c1ccc(NC(=O)CSc2nc3c(c(=O)n2C)SC(C)C3)cc1 (stereo unspecified) | -2% | . | . | ? | -2% | 20µM*
CCc1c2c(nc3ccccc13)OC(C)C2 (stereo unspecified) | -1% | . | . | 25% | 1% | 9%
CCOC(=O)c1sc(NC(=O)CSc2nncs2)c(C(=O)OCC)c1C | -4% | >57 | 9.6* | ? | -6% | 25µM*
Cc1ccc(C(=O)Nc2ccccc2N2CCOCC2)c(C)c1 | -1% | . | . | 1% | -3% | 7%
N=c1ccn2c(n1)O[C@@H]1[C@@H](O)[C@H](CO)O[C@H]12 | 2% | . | . | 5% | 1% | 5%
COc1ccc(Oc2ncc3nc(-c4cccc(C#N)c4)c(=O)n(CCC#N)c3n2)cc1 | -21% | . | . | ? | -11% | ?
CCOc1cc(C2C(C(=O)OC(C)C)=C(C)N=C3SCCC(=O)N32)ccc1OC(C)=O (stereo unspecified) | -1% | >57 | 14* | -5% | -1% | 9%
